Screening results (PubChem)
Pf growth 96h: P. falciparum growth inhibition at 96 hour, primary screen for plastid delayed-death inhibitors | P. falciparum luciferase reporter growth, 96 h | Potency, µM (doses to about 28.7 µM), without a hit: at the top dose activity change, negative = inhibition, actives largely listed as inhibitors | 320,000 tested, 6.9% active | AID 504834; further: potency means the concentration at half of the fitted maximal effect; on the % scale 0 is the no-effect control and ±100 the full control effect
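Compounds incubated with erythrocytes infected by luciferase-expressing P. falciparum (2% hematocrit, 0.05% parasitemia final) for 96 hours, 37 C in 5% CO2. Growth inhibition scored as decreased luciferase luminescence.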
Shiga toxin inh: blocks Shiga toxin action in Vero cells | AID 2315 | 290,000 tested, 9.2% active | inhibition, % at 38.7 µM | Vero cells, Shiga toxin protein synthesis inhibition reporter; in the data active means inhibition mostly above about 28%, no sharp cut-off; inactive means mostly below about 43%; further: 0% is about no effect
Pf growth 48h: inhibits P. falciparum growth in the first generation, 48 h. P. falciparum luciferase growth in erythrocytes, 48 h. Potency, µM (highest dose often 28.7 µM), without a hit: at the highest dose activity change, negative = inhibition, hits mostly inhibitors. 310,000 tested, 5.9% active; further: potency means the concentration at half of the fitted maximal effect; on the % scale 0 is the no-effect control and ±100 the full control effect
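Growth was read as firefly luciferase luminescence after a 48 h, 37 C, 5% CO2 exposure of compounds to reporter-bearing P. falciparum cultures (0.1% parasitemia, 2% hematocrit final) in Albumax-supplemented RPMI 1640.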
HCMV antiviral: blocks human cytomegalovirus replication; activity change, negative = inhibition, % at 57.5 µM; 410,000 tested, 4.5% active; HFF cells, HCMV-luciferase reporter, 72 h; active compounds read low; in the data active means activity change below about -60%; inconclusive means no clear call, values can overlap the other calls; inactive means above about -39%; further: on the % scale 0 is the no-effect control and ±100 the full control effect
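Human foreskin fibroblasts infected with luciferase-reporter HCMV at MOI 1 PFU/cell, compounds at two doses. Luciferase measured 72 h post infection; normalized to buffer-only basal and Salinomycin (10uM) controls.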
Cycloheximide cs: affects cycloheximide protein synthesis inhibition readout, counter-screen; AID 2314; max response, %; 300,000 tested, 12% active; cell reporter, cycloheximide protein synthesis inhibition counterscreen; in the data active means max response mostly above about 13%, no sharp cut-off; inactive means mostly below about 14%; further: read at 38.3 µM for the half of the compounds with a filed dose; 0% is about no effect
The depositor's hits bear a star; u = inconclusive; x = no result given; + = active, no number; ! = not active in a repeat; [ ] = dose if it differs, or a comment. Sampled rows, rich in hits. Any-hit rate of the full collection: about 20%. Unless noted, the call rests on the fitted dose curve; in most records, active means well fitted inhibition curve with a large enough effect; inconclusive means small, poorly fitted or top-dose-only effect, or another doubt; inactive means no such curve, though single readings can be large or run the other way.

SMILES	Pf growth 96h	Shiga toxin inh	Pf growth 48h	HCMV antiviral	Cycloheximide cs
O=C1c2ccccc2C(=O)N1c1ccc(Cc2ccncc2)cc1	-2%	38	27%	39	15*
CN(C1CCCCC1)C(CNS(=O)(=O)c1ccccc1)c1ccccc1 (centres undefined)	u	-6	u	-37	4
Cc1cccc(N2CCc3c2nc2ccccc2c3N)c1	10µM*	27*!	u	87	17*!
COc1ccc(C(C[N+](=O)[O-])c2c(C)cc3ccccn23)cc1 (centres undefined)	12µM*	-2	10µM*	-9	13
COc1cccc(/C=N/NC(=O)c2nnn(-c3nonc3N)c2-c2cccs2)c1	9%	25	u	u	13
NNC(=O)c1ccc(COc2ccc3c(c2)CCC3)cc1	3%	11	31%	29	16
O=c1c(-c2ccco2)nc2ccccc2n1/C=C(/c1ccc(C(F)(F)F)cc1)n1c(=O)[nH]c2ccccc21	x	x	x	1	x
Cc1noc(C)c1CSCC(=O)Nc1nc2ccccc2s1	u	8	17%	53	21*
CCOc1ccc(-c2nc(CSc3nnc(N)s3)cs2)cc1	x	117*	58%	73	31*
CCN(CC)c1ccc(/C=N/NC(=O)c2ccoc2C)c(O)c1	u	93*	1.3µM*	-100*	27*
COc1ccccc1/C=C1\SC(=S)N(CCC(=O)NC2=NCCS2)C1=O	-5%	-9	7%	-31	-5
COc1ccc(NC(=O)Cc2c(F)cccc2Cl)cc1	38%	62*	28%	-17	31*
CC(=O)Nc1ccc(S(=O)(=O)Oc2ccc(N3C(=O)C4CCCCC4C3=O)cc2)cc1 (centres undefined)	39%	-19	-1%	-39	-3
CC(=O)c1c(C)oc2ccc(N(C(=O)Oc3ccccc3)S(=O)(=O)c3ccccc3)cc12	x	x	x	35	x
O=C(O)C1CCCN(S(=O)(=O)c2ccc(Br)cc2)C1 (centres undefined)	u	-5	x	-20	-5
O=C(COC(=O)c1ccc(Br)o1)NCc1ccc2c(c1)OCO2	x	x	x	7	x
O=C(Nc1ccc(Cl)c(Cl)c1)Oc1ccc(NC(=O)c2ccco2)cc1	u	23	x	-19	22*
COc1ccc(NC(=O)N(Cc2ccc3c(c2)OCO3)C2CC(=O)N(c3ccc(OC)cc3)C2=O)cc1 (centres undefined)	u	-3	x	-3	-4
COC1CC(C)C(OC)c2cc(O)cc(c2O)NC(=O)C(C)=CC=CC(C)C(OC(N)=O)C(C)=CC(C)C1OC (centres undefined)	x	x	x	-99*	x
O=C(O)Cc1ccc(NC(=S)Nc2ccc(Br)cc2Cl)cc1	0%	-6	-3%	10	-1
O=C(CCc1nc2ccccc2c(=O)[nH]1)NCCN1C(=O)S/C(=C\c2ccc(Cl)cc2Cl)C1=O	23%	x	u	-12	x
COC(=O)C1=CN(CC2CCCO2)C=C(C(=O)OC)C1c1cc(OC)c(OC)c(OC)c1 (centres undefined)	4.1µM*	-18	u	52	-2
O=C(CCN1C(=O)/C(=C/c2ccccc2F)SC1=S)Nc1cccnc1	u	31	77%	-27	-2
CCn1c2ccccc2c2cnc(N=CN(C)C)c(C#N)c21	u	-23	u	-70*	-2
CCN(CC)CCC(C)OC(c1ccccc1)c1ccccc1 (centres undefined)	-83%	53*	-18%	-23	22*
SMILES	Pf growth 96h	Shiga toxin inh	Pf growth 48h	HCMV antiviral	Cycloheximide cs
COc1ccc(Cc2c(-c3cccc(Cl)c3)nc3cc(C)c(Br)c(C)n23)c(C)c1	x	x	x	13	x
COc1ccc(CNC(=S)N/N=C/c2ccc(O)c(OC)c2)cc1	-15%	18	3%	31	-3
Cc1ccc(NC(=O)CSCc2cnn(-c3ccccc3)c2-n2cccc2)c(Cl)c1	x	x	x	-16	x
O=c1oc2ccc(Cl)cc2cc1-c1nnc(Nc2cccc(C(F)(F)F)c2)s1	-6%	-16	17%	-64*	-5
O=C(CCn1c(=O)oc2ccccc21)N1CCCCCC1	9%	-17	5%	-4	9
CCC(CC)C(=O)N1CC(=O)Nc2ccc(C)cc2C1c1ccccc1 (centres undefined)	u	-7	u	-13	-3
O=C1/C(=C/c2cccs2)SC(=S)N1CCC(=O)N1CCCCC1CCO (centres undefined)	12µM*	121*	u	-96*	39*
O=C(COc1ccccc1Cl)NCCNC(=O)c1ccco1	3%	4	4%	-23	-1
Cc1cccc(C)c1OCC(=O)Nc1ccc(Cl)cc1C(=O)c1ccccc1	x	x	x	3	x
CC(=O)c1ccc(OCc2cc(C(=O)N(C)C3CCOC3)no2)cc1 (centres undefined)	12µM*	-8	5%	112	3
